Among the test systems are T-47D breast; BT-549 breast; MDA-MB-435 melanoma; SW-620 colon; MCF7 breast; HCT-116 colon; HCC-2998 colon; KM12 colon.
Assay in all cases: NCI-60 one-dose screen, 48 h (100 = growth as untreated, 0 = no growth, -100 = all killed)
Holding throughout (conditions): 10 µM unless noted

Structures are written as SMILES. Compounds without any hit were thinned out: in the full panel of roughly 83,000, 20% have a hit.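 For each line, cells grew in 96-well plates with the test compound present at a single concentration for 48 hours.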 Unmarked numbers belong to inactive results. Calls of active or inactive are those of the source. The calls were made as follows: active = growth percent below 10; inactive = the rest.

In the case of `CCCNc1nc(N(C)O)nc(N(C)O)n1`, the growth is 28.2% with T-47D breast; 68.5% in the test on BT-549 breast; 51.2% in the test with MDA-MB-435 melanoma; 38.1% with SW-620 colon; 15.6% in the test with MCF7 breast; 5.06% (active) in the test with HCT-116 colon. For the same molecule, the growth in the test with HCC-2998 colon was 24.5%; in the test with KM12 colon, 41.5%.
Take `COC(=O)[C@]12CC[C@@H](C)[C@H](C)[C@@H]1C1=CC[C@@H]3[C@@]4(C)C[C@@H](O)OC[C@](C)(C=O)C4C(=O)C[C@@]3(C)[C@]1(C)CC2` (stereo not given in full): the growth with T-47D breast is -4.48% (active); with BT-549 breast it was -10.1% (active); with MDA-MB-435 melanoma, 2.15% (active); with SW-620 colon it was 17%; with MCF7 breast, 6.16% (active); in the test with HCT-116 colon it was -44.4% (active). Besides, the results for the growth with HCC-2998 colon and in the test with KM12 colon were 6.06% (active) and 6.15% (active), respectively.
As to `O=c1c2sc3ncc(Br)cc3c2ncn1-c1cccc(Cl)c1`, the growth with T-47D breast was 61.9%; in the test with BT-549 breast it was 78.9%; in the test with MDA-MB-435 melanoma it was 75.2%; in the test with SW-620 colon it was 58.8%; with MCF7 breast, 94.2%; in the test on HCT-116 colon it was 27.4%. Also, the growth in the test on HCC-2998 colon was 104%; with KM12 colon, 72.2%.
Turning to `CC1(C)NCCC[C@]2(C)[C@H]3CC[C@@H]4[C@H]5[C@H](C(=O)/C=C/c6ccccn6)CC[C@]5(CO)CC[C@@]4(C)[C@]3(C)CC[C@@H]12`, the growth is 30.7% in the test on T-47D breast; 64.6% with BT-549 breast; 57.3% in the test on MDA-MB-435 melanoma; -51% (active) in the test with SW-620 colon; 20.3% in the test on MCF7 breast; -7.47% (active) in the test with HCT-116 colon. In addition, the growth in the test with HCC-2998 colon is 47.9%; in the test on KM12 colon, 25.5%.
Regarding `C[C@@H](Oc1ccc(C(=O)NS(=O)(=O)C(C)(C)C)cc1C(F)(F)F)c1ccc(Oc2ccccc2)cn1`, the growth with T-47D breast is 39%; with BT-549 breast, 27.6%; with MDA-MB-435 melanoma, -50.1% (active); with SW-620 colon, 23.3%; in the test with MCF7 breast, 15%; in the test on HCT-116 colon, 25.5%. Moreover, the growth with HCC-2998 colon is 61.1%; in the test with KM12 colon, 28.3%.
`COc1cccc(-c2nn(-c3ccccc3)cc2-c2ccnc(NCCCN)c2)c1`: the growth in the test on T-47D breast is 59.1%; in the test with BT-549 breast, 68.6%; with MDA-MB-435 melanoma, -6.82% (active); in the test with SW-620 colon, 43.5%; in the test on MCF7 breast, 41.8%; with HCT-116 colon it was 45.1%. In addition, the growth with HCC-2998 colon is 65.6%; in the test on KM12 colon, 71.9%.
As for `NC(N)=N/N=C/c1ccc(-c2ccc(-c3ccc(Cl)cn3)s2)cc1`, the growth in the test with T-47D breast is 91.2%; with BT-549 breast, 98.8%; in the test on MDA-MB-435 melanoma it was 98.5%; in the test with SW-620 colon it was 2.46% (active); in the test with MCF7 breast, 42.8%; in the test with HCT-116 colon it was 50.2%. In addition, the growth with HCC-2998 colon was 98.4%; with KM12 colon it was 14.8%.
Turning to `CCCCCCCC(=O)SCC/C=C/[C@@H]1CC(=O)NCc2cccc(n2)CN(Cc2ccc(Cl)cc2)CC(=O)N[C@@H](C(C)C)C(=O)O1`, the growth in the test on T-47D breast was 30.9%; with BT-549 breast, 38.8%; in the test with MDA-MB-435 melanoma, 6.92% (active); in the test with SW-620 colon, 16.7%; with MCF7 breast, 9.09% (active); in the test with HCT-116 colon, -1.93% (active). Moreover, the growth was -24.2% (active) in the test with HCC-2998 colon and 5.69% (active) in the test on KM12 colon.
With `COc1cccc(-c2nn(-c3ccccc3)cc2-c2ccnc(NCCNS(=O)(=O)c3cccc(F)c3)c2)c1`, the growth in the test with T-47D breast is 6.41% (active); in the test on BT-549 breast, 46.9%; in the test on MDA-MB-435 melanoma it was 20%; in the test with SW-620 colon, 46%; in the test with MCF7 breast it was 14.1%; with HCT-116 colon, 21.4%. The figures for the growth with HCC-2998 colon and with KM12 colon were 17.1% and 19.6%, respectively.
As to `O=C(O)c1cccc2c1-c1ccc(Cl)cc1C2`, the growth was 97.9% with T-47D breast; 113% with BT-549 breast; 106% in the test on MDA-MB-435 melanoma; 111% with SW-620 colon; 104% with MCF7 breast; 107% in the test with HCT-116 colon. Also, in the test with KM12 colon, the growth is 108%.
For `Cc1cc(N(CCCNc2ccnc3cc(Cl)ccc23)Cc2ccco2)nc(N2CCOCC2)n1`, the growth in the test on T-47D breast is 88.5%; in the test on BT-549 breast, 58.4%; in the test with MDA-MB-435 melanoma it was 62.9%; in the test with SW-620 colon, 63.3%; in the test on MCF7 breast, 63.4%; in the test with HCT-116 colon, 43.8%. Also, the figures for the growth in the test with HCC-2998 colon and in the test with KM12 colon were 87.4% and 79.3%, respectively.
In the case of `O=C1c2cccc3cccc(c23)C(=O)N1CC#Cc1ccc2c3c(cccc13)C(=O)N(CCN1CCNCC1)C2=O`, the growth with T-47D breast was 38.3%; in the test with BT-549 breast, 101%; in the test on MDA-MB-435 melanoma, 105%; in the test with SW-620 colon, 28.3%; in the test on MCF7 breast, -43.9% (active); in the test on HCT-116 colon, -64.1% (active). For the same molecule, the growth in the test with KM12 colon was 98.9%.
As to `N#CC1=C(N)Oc2c(c(N)nn2-c2ccccc2)C1c1ccc(Cl)cc1` (stereo not given), the growth with T-47D breast is 86.7%; with BT-549 breast, 81.5%; with MDA-MB-435 melanoma, 105%; with SW-620 colon it was 98.1%; in the test with MCF7 breast, 98.7%; in the test with HCT-116 colon, 96.2%. Moreover, the growth with HCC-2998 colon is 113%; in the test with KM12 colon, 104%.
In the case of `COC(=O)[C@]12CC[C@@H](C)[C@H](C)[C@@H]1C1=CC[C@@H]3[C@@](C)(CC#N)C4=C(C[C@@]3(C)[C@]1(C)CC2)OC[C@]4(C)C=O`, the growth in the test on T-47D breast is -9.08% (active); in the test with BT-549 breast, -15.2% (active); in the test with MDA-MB-435 melanoma, 3.05% (active); in the test on SW-620 colon, 0.614% (active); in the test with MCF7 breast, -10.2% (active); with HCT-116 colon it was 3.7% (active). The growth was -45.3% (active) with HCC-2998 colon and 4.23% (active) in the test with KM12 colon.

The values above are taken from PubChem BioAssay (NCI).
